Assay results as given in PubChem BioAssay (EPA / NIEHS).
Where “and” joins values, the source holds several entries; their conditions need not be identical. Equal values may be shown once. Records with an inconclusive call do not appear. Calls of active or inactive are those of the source. The calls were made as follows: active = hit-call score of the fitted dose curve at least 0.9, where 1 is the maximum; inconclusive = response in the unintended direction; inactive = score below 0.9.

Legend:
[1] = biological target: rat Peripheral-type Benzodiazepine Receptor (PBR), Tspo (gene 24230) (UniProt P16257); test: NVS_MP_rPBR: NovaScreen (NVS) Membrane Protein Assay for rat Peripheral-type Benzodiazepine Receptor (PBR) (AID 2283335)
How it was run: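 Competitive displacement of specific radioligand from rat kidney membrane PBR, read by filtration and scintillation after 1 h. Compounds first tested at 25 uM in duplicate, then in concentration series; signal loss relative to DMSO.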

[2] = biological target: Estrogen receptor (Homo sapiens) (UniProt P03372); test: NVS_NR_hER: NovaScreen (NVS) Nuclear Receptor Binding Assay for human Estrogen Receptor (ER) (AID 2283348)
How it was run: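 Cell-free MCF7-derived ER preparation, specific radioligand displaced by test compound, read by scintillation counting 18 h post-dosing. Duplicate single-point 25 uM screen, then concentration-response confirmation; DMSO baseline.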

PGR (gene 5241) = PGR (gene 5241) (UniProt P06401); test: NVS_NR_hPR: NovaScreen (NVS) Nuclear Receptor Binding Assay for human Progestron Receptor (PR) (AID 2283360);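 also: active means loss of bound radioligand signal versus DMSO baseline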
How it was run: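 Cell-free radioligand binding using receptor protein extracted from T47D cells, read by scintillation counting 18 hours after dosing. Loss of signal relative to DMSO baseline indicates displacement; primary screen single concentration 25 uM in duplicate, actives followed in concentration series.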

[3] = biological target: human Peripheral-type Benzodiazepine Receptor (PBR), TSPO (gene 706) (UniProt P30536); test: NVS_MP_hPBR: NovaScreen (NVS) Membrane Protein Assay for human Peripheral-type Benzodiazepine Receptor (PBR) (AID 2283331);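 also: hits reduce radioligand binding relative to DMSO baseline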
How it was run: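 Cell-free binding to human colonic membrane preparations measured by filter-based scintillation counting after 1 h. Compounds first run at 25 uM in duplicate, then concentration series for actives; signal loss against DMSO baseline.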

[4] = biological target: Estrogen receptor (Homo sapiens) (UniProt P03372); test: OT_ER_ERaERa_1440: Odyssey Thera (OT) 24-hour HEK293T Protein-Complementation Assay for Estrogen Receptor-alpha/-alpha Homodimer (AID 2283349);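 also: hits raise fluorescence above DMSO for agonists and antagonists alike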
How it was run: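 HEK293T, stable ERα LBD (aa 310-547) homodimer PCA; 24 h compound exposure; mean fluorescence intensity (nuclear for agonists, nuclear plus cytoplasmic for antagonists) vs vehicle; positive fitting direction, DMSO baseline.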

[5] = biological target: Estrogen receptor (Homo sapiens) (UniProt P03372); test: OT_ER_ERaERa_0480: Odyssey Thera (OT) 8-hour HEK293T Protein-Complementation Assay for Estrogen Receptor-alpha/-alpha Homodimer (AID 2283351);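 also: rise in fluorescence from reassembled reporter fragments on ERα LBD homodimer in nucleus or whole cell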
How it was run: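 HEK293T cells stably expressing a PCA pair of ER alpha LBD (residues 310-547) were dosed for 8 hours. The gain in fluorescence intensity, nuclear for agonists and whole-cell for antagonists, was measured by laser scanning cytometry against DMSO vehicle.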

[6] = biological target: T1, Estrogen receptor (Homo sapiens) + Estrogen receptor beta (Homo sapiens) (UniProt P03372+Q92731); test: OT_ER_ERaERb_0480: Odyssey Thera (OT) 8-hour HEK293T Protein-Complementation Assay for Estrogen Receptor-alpha/-beta Heterodimer (AID 2283352)
How it was run: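 HEK293T protein-fragment complementation assay of ER-alpha/ER-beta LBD heterodimerisation, read 8 h after dosing. Mean nuclear/cytoplasmic fluorescence intensity measured by laser scanning cytometry; gain of signal fitted relative to DMSO.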

[7] = biological target: Androgen Receptor/SRC-1 Co-activator, AR (gene 367) (UniProt P10275); test: OT_AR_ARSRC1_0960: Odyssey Thera (OT) 16-hour HEK293T Protein-Complementation Assay for Androgen Receptor/SRC-1 Co-activator (AID 2283353);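 also: actives raise the signal above DMSO so potency reflects increased AR and SRC-1 complex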
How it was run: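 Endpoint is gain-of-signal N/C fluorescence ratio in the 488 nm channel versus DMSO, from at least 400 cells per image, measured 16 h post-dosing. Cells: HEK293T stably carrying split-Venus AR/SRC-1 complementation constructs.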

[8] = biological target: T1, Estrogen receptor (Homo sapiens) + Estrogen receptor beta (Homo sapiens); test: OT_ER_ERaERb_1440: Odyssey Thera (OT) 24-hour HEK293T Protein-Complementation Assay for Estrogen Receptor-alpha/-beta Homodimer (AID 2283356);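 also: heteromer of ER alpha and ER beta binding domains; hits raise reporter fluorescence and both agonists and antagonists give an increase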
How it was run: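 HEK293T stably expressing a PCA of ER alpha LBD (aa 310-547) and ER beta LBD (aa 263-489). After 24 h compound exposure, mean fluorescence intensity in nucleus (agonists) or nucleus and cytoplasm (antagonists) measured by laser scanning cytometry versus vehicle.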

[9] = biological target: bovine Estrogen Receptor (ER), ESR1 (gene 407238) (UniProt P49884); test: NVS_NR_bER: NovaScreen (NVS) Nuclear Receptor Binding Assay for bovine Estrogen Receptor (ER) (AID 2283345);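 also: actives lower the bound radioligand count which means they displace the ER ligand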
How it was run: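 Cell-free radioligand binding with receptor from bovine uterine membranes, read by scintillation counting 18 h after dosing. Loss of specific binding was scored against DMSO; primary screen at 25 uM in duplicate, actives then run as concentration series.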

[10] = biological target: rat Mineralocorticoid Receptor (MR), Nr3c2 (gene 25672) (UniProt P22199); test: NVS_NR_rMR: NovaScreen (NVS) Nuclear Receptor Binding Assay for rat Mineralocorticoid Receptor (MR) (AID 2283355)
How it was run: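 Primary HTS ran in duplicate at a single 25 uM concentration, with concentration-series follow-up for actives. Receptor source: adrenalectomized rat brain supernatant, cell-free. Radioligand displacement read by scintillation at 24 h, relative to DMSO baseline.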

[11] = biological target: Glucocorticoid receptor (Homo sapiens) (UniProt P04150); test: NVS_NR_hGR: NovaScreen (NVS) Nuclear Receptor Binding Assay for human Glucocorticoid Receptor (GR) (AID 2283363);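 as to AC50: activity is loss of specific radioligand binding signal relative to DMSO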
How it was run: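 Compounds first tested in duplicate at 25 uM, actives followed up in concentration series. Binding to extracted GR protein measured as competitive radioligand displacement, filter scintillation read 16 h post-dosing, normalised to DMSO.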

[12] = biological target: human Constitutive Androstane Receptor (CAR), NR1I3 (gene 9970) (UniProt Q14994); test: NVS_NR_hCAR_Antagonist: NovaScreen (NVS) Nuclear Receptor Binding Assay for human Constitutive Androstane Receptor Antagonism (CAR) (AID 2283344)
How it was run: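 Single 25 uM duplicate primary screen, with concentration-series follow-up on actives. Cell-free binding format run in antagonist mode, TR-FRET signal taken 1 h post-dose; activity is signal loss relative to DMSO.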

[13] = NVS_IC_rCaBTZCHL: NovaScreen (NVS) Ion Channel Assay for Calcium Channel, Type L, Benzothiazepine Site (CaBTZCHL) (AID 2283337)
How it was run: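 Rat cortical membrane preparation incubated 1.5 h with compound and benzothiazepine-site radioligand; loss of filter-bound counts versus DMSO marks displacement. Initial duplicate testing at 25 uM, actives followed up in concentration series.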

[14] = biological target: human Androgen Receptor (AR), AR (gene 367) (UniProt P10275); test: NVS_NR_hAR: NovaScreen (NVS) Nuclear Receptor Binding Assay for human Androgen Receptor (AR) (AID 2283332)
How it was run: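 Radioligand competitive binding, scintillation read-out, in cell-free extract from LnCAP, measured 20 h after dosing. Screened first in duplicate at 25 uM, then concentration series for actives; activity fitted against DMSO.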

NCBI gene 100848466 = test: NVS_NR_bPR: NovaScreen (NVS) Nuclear Receptor Binding Assay for bovine Progextron Receptor (PR) (AID 2283343);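 also: actives lower bound radioligand signal below DMSO meaning displacement of the label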
How it was run: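 Competitive radioligand binding with membranes from bovine uterus, scintillation read-out at 18 h post-dose. Compounds first tested in duplicate at 25 uM, then actives in concentration series; loss-of-signal relative to DMSO.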

[15] = biological target: Retinoic acid receptor alpha (Homo sapiens) (UniProt P10276); test: NVS_NR_hRAR_Antagonist: NovaScreen (NVS) Nuclear Receptor Binding Assay for human Retinoic Acid Alpha Receptor Antagonism (RAR) (AID 2283358)
How it was run: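 RARalpha antagonism was read by TR-FRET as loss of binding signal versus DMSO, 2 h after chemical addition, in a biochemical format. Single-concentration duplicates (25 uM) were run first, and actives were retested in concentration series.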

Chain of rat Peripheral-type Benzodiazepine Receptor (PBR), Tspo (gene 24230) (P16257 whole entry, looked up): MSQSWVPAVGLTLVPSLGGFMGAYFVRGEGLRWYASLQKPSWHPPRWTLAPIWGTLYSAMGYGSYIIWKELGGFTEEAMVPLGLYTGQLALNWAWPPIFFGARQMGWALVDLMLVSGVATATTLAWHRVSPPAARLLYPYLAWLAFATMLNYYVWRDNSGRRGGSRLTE
Chain of Glucocorticoid receptor (Homo sapiens) (P04150 whole entry, looked up): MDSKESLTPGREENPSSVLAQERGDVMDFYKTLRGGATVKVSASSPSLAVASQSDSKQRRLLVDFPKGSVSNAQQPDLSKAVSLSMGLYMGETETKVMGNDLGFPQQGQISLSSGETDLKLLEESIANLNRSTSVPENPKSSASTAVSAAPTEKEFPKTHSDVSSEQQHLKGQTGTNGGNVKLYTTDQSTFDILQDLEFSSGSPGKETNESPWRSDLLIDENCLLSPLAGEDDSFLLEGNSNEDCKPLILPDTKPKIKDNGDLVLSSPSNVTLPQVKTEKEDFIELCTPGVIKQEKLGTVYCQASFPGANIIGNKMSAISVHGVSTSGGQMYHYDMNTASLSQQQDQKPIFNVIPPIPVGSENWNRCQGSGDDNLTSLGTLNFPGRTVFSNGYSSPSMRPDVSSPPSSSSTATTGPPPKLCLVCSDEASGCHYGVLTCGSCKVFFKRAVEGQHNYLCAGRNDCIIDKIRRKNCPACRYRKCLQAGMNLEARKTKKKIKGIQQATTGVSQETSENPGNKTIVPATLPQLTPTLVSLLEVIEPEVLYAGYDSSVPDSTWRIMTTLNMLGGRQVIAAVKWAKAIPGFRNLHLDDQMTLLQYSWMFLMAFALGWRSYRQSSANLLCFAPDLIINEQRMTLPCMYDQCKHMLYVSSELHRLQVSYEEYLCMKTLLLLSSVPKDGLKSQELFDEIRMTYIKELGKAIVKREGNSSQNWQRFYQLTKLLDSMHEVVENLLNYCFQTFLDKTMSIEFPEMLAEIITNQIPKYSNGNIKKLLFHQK
Chain of human Peripheral-type Benzodiazepine Receptor (PBR), TSPO (gene 706) (P30536 whole entry, looked up): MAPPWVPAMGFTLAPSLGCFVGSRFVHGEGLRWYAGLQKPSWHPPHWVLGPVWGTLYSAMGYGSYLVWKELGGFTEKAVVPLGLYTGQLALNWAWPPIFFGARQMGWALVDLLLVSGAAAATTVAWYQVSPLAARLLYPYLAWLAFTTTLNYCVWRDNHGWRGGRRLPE
Chain of PGR (gene 5241) (P06401 whole entry, looked up): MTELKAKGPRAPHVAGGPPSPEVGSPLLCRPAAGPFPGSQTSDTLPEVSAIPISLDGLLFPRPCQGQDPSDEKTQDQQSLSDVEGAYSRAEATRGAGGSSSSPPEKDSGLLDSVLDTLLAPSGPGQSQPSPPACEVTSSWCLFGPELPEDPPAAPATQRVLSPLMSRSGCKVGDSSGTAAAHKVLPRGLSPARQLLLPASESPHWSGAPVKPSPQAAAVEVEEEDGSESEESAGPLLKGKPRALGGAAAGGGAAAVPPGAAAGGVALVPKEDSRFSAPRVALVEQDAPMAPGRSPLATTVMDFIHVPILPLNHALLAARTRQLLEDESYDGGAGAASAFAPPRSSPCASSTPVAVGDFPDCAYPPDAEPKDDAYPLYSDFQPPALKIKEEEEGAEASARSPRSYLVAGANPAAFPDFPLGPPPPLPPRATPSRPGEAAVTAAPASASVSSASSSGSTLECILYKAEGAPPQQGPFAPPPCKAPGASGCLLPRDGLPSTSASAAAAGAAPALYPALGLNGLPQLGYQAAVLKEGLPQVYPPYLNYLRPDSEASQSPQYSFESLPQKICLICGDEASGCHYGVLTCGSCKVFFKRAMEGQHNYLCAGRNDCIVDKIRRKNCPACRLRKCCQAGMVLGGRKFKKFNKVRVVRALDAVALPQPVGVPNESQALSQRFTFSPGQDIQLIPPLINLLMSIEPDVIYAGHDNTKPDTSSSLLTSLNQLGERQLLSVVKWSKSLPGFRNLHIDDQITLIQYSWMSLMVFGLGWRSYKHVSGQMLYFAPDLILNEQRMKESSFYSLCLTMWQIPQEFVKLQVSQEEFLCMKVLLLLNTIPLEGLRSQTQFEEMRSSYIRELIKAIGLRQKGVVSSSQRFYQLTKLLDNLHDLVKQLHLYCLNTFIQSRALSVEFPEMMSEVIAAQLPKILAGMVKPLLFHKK
Chain of Estrogen receptor (Homo sapiens) (P03372 whole entry, looked up, the tested form may be a part): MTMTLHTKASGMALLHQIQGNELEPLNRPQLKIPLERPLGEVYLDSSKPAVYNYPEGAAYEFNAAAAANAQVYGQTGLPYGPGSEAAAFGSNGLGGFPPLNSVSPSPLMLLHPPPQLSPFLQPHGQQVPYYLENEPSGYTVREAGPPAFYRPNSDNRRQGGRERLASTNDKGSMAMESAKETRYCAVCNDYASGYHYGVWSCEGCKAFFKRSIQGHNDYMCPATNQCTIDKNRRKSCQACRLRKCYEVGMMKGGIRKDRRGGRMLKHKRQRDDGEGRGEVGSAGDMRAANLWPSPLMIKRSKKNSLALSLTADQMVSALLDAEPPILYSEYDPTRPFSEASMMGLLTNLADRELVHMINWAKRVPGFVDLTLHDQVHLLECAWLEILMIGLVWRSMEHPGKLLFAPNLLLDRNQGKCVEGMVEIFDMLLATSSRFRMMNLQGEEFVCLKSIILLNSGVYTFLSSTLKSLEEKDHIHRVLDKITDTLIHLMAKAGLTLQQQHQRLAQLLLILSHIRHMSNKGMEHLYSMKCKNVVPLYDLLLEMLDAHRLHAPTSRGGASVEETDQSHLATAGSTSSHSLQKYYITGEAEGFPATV
T1 sequence (P03372 whole entry, looked up, the tested form may be a part): as above
T1 sequence (Q92731 whole entry, looked up, the tested form may be a part): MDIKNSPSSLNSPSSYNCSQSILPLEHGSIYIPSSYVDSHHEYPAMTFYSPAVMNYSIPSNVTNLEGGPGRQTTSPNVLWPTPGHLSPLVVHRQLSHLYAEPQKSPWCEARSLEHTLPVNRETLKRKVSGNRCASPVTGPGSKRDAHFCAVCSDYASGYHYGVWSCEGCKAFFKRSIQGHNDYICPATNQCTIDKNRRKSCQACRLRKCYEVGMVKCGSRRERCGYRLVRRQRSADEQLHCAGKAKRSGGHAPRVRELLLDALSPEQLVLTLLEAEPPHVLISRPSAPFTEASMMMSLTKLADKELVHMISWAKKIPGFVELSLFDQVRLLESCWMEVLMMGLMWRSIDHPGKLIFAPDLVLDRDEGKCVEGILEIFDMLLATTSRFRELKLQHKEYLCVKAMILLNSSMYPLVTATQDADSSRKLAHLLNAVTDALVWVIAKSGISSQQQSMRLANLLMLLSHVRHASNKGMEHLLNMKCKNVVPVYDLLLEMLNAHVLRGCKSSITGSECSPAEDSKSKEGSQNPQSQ
Chain of rat Mineralocorticoid Receptor (MR), Nr3c2 (gene 25672) (P22199 whole entry, looked up): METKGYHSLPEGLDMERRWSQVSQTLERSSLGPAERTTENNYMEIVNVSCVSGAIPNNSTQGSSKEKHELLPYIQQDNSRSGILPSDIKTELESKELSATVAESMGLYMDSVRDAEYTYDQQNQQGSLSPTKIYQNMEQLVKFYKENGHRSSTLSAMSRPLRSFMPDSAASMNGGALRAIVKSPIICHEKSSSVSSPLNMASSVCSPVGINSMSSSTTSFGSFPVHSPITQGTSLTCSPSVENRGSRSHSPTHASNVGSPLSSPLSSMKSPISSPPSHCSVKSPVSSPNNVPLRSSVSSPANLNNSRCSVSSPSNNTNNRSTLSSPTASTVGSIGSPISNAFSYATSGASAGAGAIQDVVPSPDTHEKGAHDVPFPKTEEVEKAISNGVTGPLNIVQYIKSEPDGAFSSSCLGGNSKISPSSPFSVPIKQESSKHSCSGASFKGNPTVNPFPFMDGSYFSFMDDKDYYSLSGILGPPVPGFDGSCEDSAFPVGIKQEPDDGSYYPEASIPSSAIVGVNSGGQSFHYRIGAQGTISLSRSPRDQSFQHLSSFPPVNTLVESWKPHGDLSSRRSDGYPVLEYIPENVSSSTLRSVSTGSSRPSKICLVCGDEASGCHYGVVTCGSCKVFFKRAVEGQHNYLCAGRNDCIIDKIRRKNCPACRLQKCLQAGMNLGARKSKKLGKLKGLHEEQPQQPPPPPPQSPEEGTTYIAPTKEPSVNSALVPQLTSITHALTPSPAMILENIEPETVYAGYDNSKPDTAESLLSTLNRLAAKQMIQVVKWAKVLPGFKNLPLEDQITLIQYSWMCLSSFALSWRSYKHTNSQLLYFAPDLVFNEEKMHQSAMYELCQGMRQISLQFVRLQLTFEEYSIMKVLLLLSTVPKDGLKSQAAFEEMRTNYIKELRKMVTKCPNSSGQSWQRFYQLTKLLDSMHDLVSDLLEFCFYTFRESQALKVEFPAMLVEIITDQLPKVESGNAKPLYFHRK
Chain of bovine Estrogen Receptor (ER), ESR1 (gene 407238) (P49884 whole entry, looked up): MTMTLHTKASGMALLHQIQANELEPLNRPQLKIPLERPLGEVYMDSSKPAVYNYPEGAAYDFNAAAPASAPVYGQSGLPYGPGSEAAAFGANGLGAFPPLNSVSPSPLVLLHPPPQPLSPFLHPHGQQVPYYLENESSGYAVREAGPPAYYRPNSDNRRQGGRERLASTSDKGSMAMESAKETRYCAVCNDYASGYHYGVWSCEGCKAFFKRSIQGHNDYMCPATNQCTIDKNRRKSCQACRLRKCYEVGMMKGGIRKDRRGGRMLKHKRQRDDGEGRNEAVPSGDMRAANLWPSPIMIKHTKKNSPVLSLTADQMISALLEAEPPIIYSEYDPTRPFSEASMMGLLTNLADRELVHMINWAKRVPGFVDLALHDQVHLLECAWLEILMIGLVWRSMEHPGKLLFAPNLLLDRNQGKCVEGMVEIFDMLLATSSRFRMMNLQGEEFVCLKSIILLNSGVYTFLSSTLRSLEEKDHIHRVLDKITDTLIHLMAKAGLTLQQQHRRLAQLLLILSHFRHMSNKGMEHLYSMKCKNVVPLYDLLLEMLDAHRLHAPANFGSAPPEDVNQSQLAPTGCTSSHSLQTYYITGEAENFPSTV

O=[N+]([O-])c1ccc(Nc2ccccc2)cc1
outcome [1]: inactive
outcome [2]: inactive
AC50 (PGR (gene 5241)): 37.6 µM (active)

CCOP(=S)(OCC)OP(=S)(OCC)OCC
AC50 [1]: 17.8 µM (active)

CC(C)N(C(=O)CCl)c1ccccc1
AC50 [3]: 7.59 µM (active) and 7.28 µM (active)
AC50 [1]: 3.16 µM (active) and 407 nM (active)
outcome [2]: inactive
outcome [4]: inactive
outcome [5]: inactive
outcome [6]: inactive
AC50 [7]: 45.7 µM (active)
outcome [8]: inactive

CCOP(=O)(OCC)OC(=CCl)c1ccc(Cl)cc1Cl
AC50 [3]: 2120 nM (active)
AC50 [1]: 1.65 µM (active)
outcome [9]: inactive
outcome [10]: inactive
AC50 (PGR (gene 5241)): 42.9 µM (active)
AC50 [11]: 25 µM (active)

Clc1cccc(Cl)c1
outcome [3]: inactive
outcome [12]: inactive
outcome [10]: inactive

COC(=O)Nc1cccc(OC(=O)Nc2cccc(C)c2)c1
AC50 [3]: 323 nM (active)

Nc1nc(N)nc(Cl)n1
outcome [13]: inactive

CCOCn1c(-c2ccc(Cl)cc2)c(C#N)c(Br)c1C(F)(F)F
AC50 [3]: 368 nM (active)
outcome [9]: inactive
outcome [2]: inactive
AC50 [4]: 12.4 µM (active)
outcome [5]: inactive
AC50 [6]: 16.9 µM (active)
AC50 [8]: 12.4 µM (active)

O=C1C=CC(=O)c2ccccc21
AC50 [14]: 33.9 µM (active)
AC50 (PGR (gene 5241)): 38.6 µM (active)
AC50 [11]: 4.63 µM (active)

O=S(=O)(C(Cl)(Cl)Cl)C(Cl)(Cl)Cl
outcome [13]: inactive

Cc1ccccc1OP(=O)(Oc1ccccc1C)Oc1ccccc1C
AC50 [3]: 800 nM (active)
AC50 [1]: 17.1 µM (active)
outcome (PGR (gene 5241)): inactive

Cc1cccc(OP(=O)(Oc2cccc(C)c2)Oc2cccc(C)c2)c1
AC50 [3]: 1790 nM (active)
AC50 [1]: 1.26 µM (active)
outcome [11]: inactive

CCCCCCCCCCCCc1cccc(S(=O)(=O)O)c1
AC50 [1]: 12.4 µM (active)
AC50 (NCBI gene 100848466): 19.5 µM (active)
AC50 [12]: 17.9 µM (active)
AC50 [15]: 22.5 µM (active)
AC50 (PGR (gene 5241)): 15.9 µM (active)
AC50 [11]: 4.55 µM (active)
